This is a sample that favours compounds with a hit; in the whole collection about 9.3% have one here.
VACV mCherry inh = inhibitors of vaccinia virus infection (mCherry reporter signal); 0.63% of 310,000 active; Potency, µM (doses to about 36.5 µM), for the others: at the highest dose activity change, negative = inhibition, most hits filed as inhibitors; AID 720579; Vaccinia virus mCherry reporter infection, fluorescence; calls by dose curve; tested in A549 cells; note: potency is the fitted concentration of half-maximal effect; nearly all actives have a fitted effect of over 35% in size
HCMV inh = human cytomegalovirus inhibition. HFF cells, HCMV-luciferase reporter, 72 h; stronger effect = lower value. 4.5% of 410,000 active. activity change, negative = inhibition, % at 57.5 µM; in the data active = activity change below about -60%; inconclusive = no clear call, values can overlap the other calls; inactive = above about -39%
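Screen run at 2 compound doses on HFFs infected with reporter HCMV, MOI 1 PFU/cell. Luciferase activity from cell lysates at 72 h post infection gave inhibition relative to buffer-only and Salinomycin wells.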
HCV inhibitor = HCV inhibition | Huh7.5.1 HCVcc-Cre infection, luciferase reporter, 44 h | Potency, µM (top dose mostly 41.8 µM), for the others: top-dose activity change, negative = inhibition, actives largely listed as inhibitors | 3.4% of 340,000 active; note: potency is the fitted concentration of half-maximal effect
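HCVcc-Cre virus at an moi near 0.5 was added right after compound to cells cultured 4 h from seeding (1,000 cells/well). Luciferase activity was determined 44 h later, 15 min after substrate addition at RT.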
Sm TGR block = S. mansoni TGR enzyme inhibition; 3% of 360,000 active; purified TGR, DTNB reduction, TNB absorbance 405 nm; Q962Y6; AID 485364; Potency, µM (titrated, usually from 114 µM), for inactives: top-dose activity change, negative = inhibition, most hits filed as inhibitors; note: potency is the fitted concentration of half-maximal effect; nearly all actives have a fitted effect of over 60% in size
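First, TGR (20 nM dispensed) and NADPH were mixed with compound. Second, a 15 min room-temperature incubation followed. Third, further NADPH and then DTNB were added to start the reaction. Finally, TNB absorbance was monitored kinetically.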
FMDV inh = blocks foot and mouth disease virus | FMDV antiviral cell-based qHTS | Potency, µM (series often up to 57.9 µM), for inactives: at the highest dose activity change, negative = inhibition, most hits filed as inhibitors | 1.2% of 410,000 active | AID 1159524; calls by dose curve; tested in HEK293T cells; note: read-out not given here; potency is the fitted concentration of half-maximal effect; nearly all actives have a fitted effect of over 45% in size
VACV Venus inh = vaccinia inhibition (Venus reporter). 0.46% of 330,000 active. Potency, µM (doses to about 36.5 µM), inactives show top-dose activity change, negative = inhibition, actives largely listed as inhibitors. AID 720580. Vaccinia virus Venus reporter expression, fluorescence; calls by dose curve; tested in A549 cells; note: potency is the fitted concentration of half-maximal effect; nearly all actives have a fitted effect of over 30% in size
* = called active by the depositor; i = inactive; u = inconclusive; x = no result given; ! = repeats disagree; [ ] = dose if it differs, or a comment. Unless noted, calls come from the whole dose curve; as a rule, active = well fitted curve in the direction sought with a large enough effect; inconclusive = small, poorly fitted or top-dose-only effect, or another doubt; inactive = no such curve, though single readings can be large; an effect the other way counts as inactive or inconclusive. % is set by controls: 0 for no effect and ±100 for the full control effect.

SMILES	VACV mCherry inh	HCMV inh	HCV inhibitor	Sm TGR block	FMDV inh	VACV Venus inh
CS(=O)(=O)N1CCN(c2ccccc2NC(=O)c2ccc(-c3ccc(Cl)cc3Cl)o2)CC1	x	42	-5%	u	-31%	2%
CCOC(=O)C1=C(N)OC2=C(C(=O)CCC2)C12C(=O)N(C)c1ccccc12 (stereo not given)	-11%	78	21%	-15%	-1%	-23%
OC1(c2ccc(OC(F)F)cc2)CSC(=Nc2cccnc2)N1C1CC1 (stereo not given)	-18%	-30	32µM*	u	u	u
CCOC(=O)COc1ccc(S(=O)(=O)NCc2ccco2)cc1	-21%	-25	20%	50µM*	38%	-9%
COC(=O)Cn1c(CCC(=O)O)ccc1-c1ccccc1	9%	-13	19%	u	0%	1%
Cc1c(C(=O)Nc2cccc(C(F)(F)F)c2)oc2ccc(S(=O)(=O)N3CCC4(CC3)OCCO4)cc12	-15%	-11	x	0%	16µM*	-25%
CC1=CC(C#N)(C#N)C(C#N)(C#N)C(c2ccccc2)N1 (stereo not given)	x	x	x	22µM*	x	x
CCc1nc2ccccc2nc1N1CCN(S(=O)(=O)c2ccc(Cl)cc2)CC1	i	0	-23%	13%	u	-18%
CN1CCc2c(sc(NC(=O)c3cc(Cl)sc3Cl)c2C(N)=O)C1	u	3	13µM*	-21%	-18%	-18%
Cc1ccc(S(=O)(=O)NN=Cc2ccccc2Cl)cc1	-2%	12	x	x	67%	-13%
Cc1ccc2c(c1)c1ncnc(N3CCC4(CC3)OCCO4)c1n2C	x	78	x	0%	x	x
COc1ccc(CCN(C)c2ncnc3sccc23)cc1OC	x	u	10µM*	-6%	28µM*	x
O=C(Nc1cccc(F)c1)c1ccc(S(=O)(=O)N2CCOCC2)cc1	-8%	12	0%	3%	-13%	-18%
COc1ccc(CCNC(=O)CSc2ccc(-c3cccs3)nn2)cc1	-3%	0	-17%	39%	-9%	-7%
Cc1ccc(C(=O)N/N=C\c2ccc[nH]2)cn1	-9%	-21	8.9µM*	0%	27%	9%
Cc1ccc(NC(=O)CCCSc2ccccc2)cc1S(=O)(=O)N1CCOCC1	u	-6	u	7%	28µM*	-20%
Cn1c(-c2ccccc2)c(C(=O)CCl)c2ccccc21	-27%	-101*	5.6µM*	6.3µM*	10µM*	-22%
COc1cccc(/C=C/C(=O)c2ccc[nH]2)c1	u	-87*	-22%	-6%	29%	u
CCOC(=O)c1c(CN2CCOCC2)oc2ccc(OC)cc12	x	42	-9%	10%	-21%	x
Cc1ccc(-c2cc(C(F)F)n3ncc(C(=O)N4CCc5ccccc5C4)c3n2)cc1	-29%	-25	11µM*	0%	-22%	u
COc1ccc2nc(N/C(N)=N/C(=S)Nc3c(C)cccc3C)nc(C)c2c1	x	-71*	u	6%	22%	x
COc1cccc(Nc2nc(Nc3ccc(Cl)c(C(=O)O)c3)nc(C)c2[N+](=O)[O-])c1	x	0	13%	-11%	-24%	x
N#Cc1ccc(CN2CCN(C(=O)c3ccc(S(=O)(=O)N4CCCCCC4)cc3)CC2)cc1	x	-78*	7.9µM*	-29%	14µM*	x
O=[N+]([O-])c1ccc(NN=Cc2ccc(O)cc2O)nc1	1.4µM*	-98*	u	x	13%	u
O=S(=O)(CCOc1ccccc1)c1nc2ccccc2[nH]1	x	-69*	-15%	13µM*	-20%	x
SMILES	VACV mCherry inh	HCMV inh	HCV inhibitor	Sm TGR block	FMDV inh	VACV Venus inh
CC(=O)Nc1ccc(CN2CCN(C3CCCC3)C(CCO)C2)cc1 (stereo not given)	-22%	-10	15%	-2%	-14%	-19%
O=C(O)c1cccnc1SC1CC(=O)N(c2cccc(C(F)(F)F)c2)C1=O (stereo not given)	i	-32	9%	u	0%	-3%
COc1ccccc1C(=O)Nc1ccc2c(c1)CCCN2C(=O)c1cccs1	i	-60*	u	-5%	0%	-21%
COC(=O)c1ccccc1NC(=O)CCC(=O)N1CCOc2ccccc21	-4%	-4	x	3%	-8%	-7%
COCCNC(=O)c1ccc2c(c1)NC(=O)C(CS(=O)(=O)Cc1ccc(F)cc1Cl)N2 (stereo not given)	i	33	x	-9%	-16%	-1%
COc1ccccc1-c1noc(CCCC(=O)Nc2cccc(C(F)(F)F)c2)n1	-7%	-21	x	0%	0%	-5%
Cc1cccc(C(=O)NCc2ccco2)c1	i	33	25%	45µM*	10%	-3%
N#Cc1cc(C(=O)c2cc(Cl)ccc2O)cn(-c2ccccc2)c1=O	i	-1	10%	-6%	-20%	-15%
Cn1c2ccccc2c2ccc3c(c21)C(=O)C=CC3=O	-11%	26	u	x	20µM*	13%
COc1ccc(C(=O)NCc2oc(-c3ccccc3)cc2C(=O)O)cc1	-22%[1.46 µM]	-86*	10%	u	7%	-5%
C/C(Cn1nnc([N+](=O)[O-])n1)=N\NC(=O)c1ccccc1	u	-24	u	-16%	x	13µM*
CCCCNc1c(-c2ccc(OC)c(SC3CCCCC3)c2)nc2ccc(C)cn12	10µM*	-101*!	u	x	22µM*	11µM*
O=C(Nc1cccc(S(=O)(=O)NC2=NCCCCC2)c1)c1ccc(Cl)cc1	-15%	-68*	u	-3%	u	-24%
CCCCn1c(N)c(N(CC(C)C)C(=O)CSc2ccc3c(c2)OCCO3)c(=O)[nH]c1=O	x	15	16%	u	-24%	x
O=C(COC(=O)CSc1ccc(Cl)cc1)NCCc1ccccc1	-3%	-30	-3%	-4%	-14%	2%
O=C(Nc1ccccc1C(=O)OCc1cc(=O)n2c3c(sc2n1)CCCC3)c1ccc(Cl)cc1	-4%	u	x	-2%	-12%	-16%
COc1ccc(C(CCN2CCCCC2)c2c(OC)cc(OC)c3c(-c4ccccc4)cc(=O)oc23)cc1 (stereo not given)	-27%	2	2.8µM*	5%	18%	14µM*
Cc1[nH]c2ccccc2c1/C=N/Nc1ccccc1[N+](=O)[O-]	-12%	0	u	14%	21%	-23%
CC(=O)Nc1ccc(S(=O)(=O)Nc2cccc(NC(=O)c3ccco3)c2)cc1	-12%	-71*	u	0%	12%	3%
Cc1cccc(CS(=O)(=O)c2nnc([C@H](Cc3ccccc3)NC(=O)OC(C)(C)C)o2)c1	x	x	u	1.8µM*	32µM*	x
